ChEMBL document CHEMBL3988442, “University of Dundee, Small-Polar-MMV Screening Library” (2021)
Hit rate of the full screen: of about 69,000 compounds, about 950 (1.4%) showed an effect of 50% or more. Many of the other results were omitted from the sample, so strong results are more common in it than they were.

system: Mycobacterium tuberculosis; assay: Cornell M. t heat shock assay; assay type: functional, organism-based; parameters: dose or concentration left out as unconfirmed; note: in the data most compounds retested in dose-response had high values

Compound | Percent Effect [%]
O=C(O)C(F)(F)F.O=C1N(Cc2cccnc2)CCC12CCCN(c1ncc(F)cn1)C2 (stereo not given) | 4.445
Cn1c(CCN2CCN(c3ccc(O)cc3)CC2)nc2ccccc21 | -8.24
Cl.Cn1cc(CN2CCN(CC3(c4ccccc4)CC3)CC2)cn1 | -7.6
Cc1ccc(CN(CCCn2ccnc2)Cc2c(F)cccc2F)s1.O=C(O)CC(O)(CC(=O)O)C(=O)O | 103.6
CCN(Cc1ccc2cccc(O)c2n1)CC1CCCO1 (stereo not given) | 84.2
Cn1ncc2c(NCCC34CCCN3CCC4)nc(C3CCCC3)nc21 | 90.62
Cl.Cn1ccnc1C1(O)CCN(C(=O)Cc2ccccc2)CC1 | -18.55
Cn1ncc2c1CN(Cc1cccnc1)CC2COCC1CC1.O=C(O)C(F)(F)F.O=C(O)C(F)(F)F.O=C(O)C(F)(F)F (stereo not given) | -6.244
CCCOc1ccc(CNc2cncc(-n3cccn3)n2)cc1 | 63.69
Cc1ccc(N2CCCC3(COCCN(c4ncccn4)C3)C2)nn1.O=C(O)C(F)(F)F (stereo not given) | -5.221
CCCNC(=O)CCNc1cncc(-n2nc(C)cc2C)n1 | -16.72
OC1(CN2CCOC(CNc3cccnn3)C2)CCCCC1 (stereo not given) | 9.895
CNC(=O)COc1ccc(CNc2cncc(-n3cccn3)n2)cc1 | -4.201
Cc1nc2c(C)cccc2cc1C(=O)N1CCC2(CC1)NCCNC2=O | -15.56
CCS(=O)(=O)N1C[C@@H](OCc2ccccn2)[C@@H]2OCCC[C@@H]21.O=C(O)C(F)(F)F | -14.72
CC[C@H]1CN2CC[C@H]1C[C@@H]2CNC(=O)Nc1cc(OC)cc(OC)c1 | 76.55
CC(=O)N1C[C@@H]2CC[C@H](C1)N(S(=O)(=O)c1ccccc1Cl)C2 | -21.33
C[S+]([O-])c1nncn1CC(=O)c1ccc(Br)cc1 (stereo not given) | 11.9
COc1ccc(CN2C[C@H]3C[C@H](C(=O)Nc4cccnc4)[C@@H](C2)O3)cc1 | 4.187
COc1ccccc1CNC(Cc1cccs1)c1nc(C)c(C)s1.Cl (stereo not given) | 6.532
Cc1nc(C2(O)CCCNCC2)sc1CCOc1ccc(F)c(F)c1.Cl (stereo not given) | -9.071
O=C(O)C(F)(F)F.O=C(O)C(F)(F)F.c1cncc(-c2ccc3c(c2)CCC32CCN(Cc3ccco3)CC2)c1 | 104
CCCOC1CCCN(c2nc(COC)nc3c2cnn3C)C1 (stereo not given) | 67.42

Compound | Percent Effect [%]
CC(C)c1noc(CS(=O)(=O)CC(=O)NCc2ccccc2)n1 | 49.68
CN1C(=O)CC(c2ccccc2)C12CCN(CC1CC1)CC2.O=C(O)C(F)(F)F (stereo not given) | 1.497
Cc1c(-c2cc(C(F)(F)F)nc(N3CCC(N)CC3)n2)cnn1C | -8.82
COCCCN(Cc1cc(O)nc2ccccc12)C(=O)NC(C)C | -0.9795
CC(C)c1nc2c(n1C)CCN(Cc1cccc(OCC(N)=O)c1)C2 | -13.93
COc1ccccc1N1CCC(NCc2c(C)noc2C)C1 (stereo not given) | -23.49
CCOCC(=O)Nc1ncn(Cc2cccc(Br)c2)n1 | -16.14
CNC(=O)[C@H]1C[C@@H]2CN(Cc3ccc(OC)cc3)C[C@H]1O2.O=C(O)C(F)(F)F | 15.08
CNC(=O)CN1CCCC12CCN(C(=O)c1ccsc1)CC2.O=C(O)C(F)(F)F | -20.96
C[C@@H]1CN(C(=O)c2ccc[nH]2)C[C@]12CCN(CCN1CCCC1)C2=O.O=C(O)C(F)(F)F | 22.28
CCN(CC)c1ncc(CNC2CCc3ncnn3C2)s1 (stereo not given) | 0.07548
CC[C@@H]1N(Cc2ccoc2)CCC[C@]12CCC(=O)N2CCOC.O=C(O)C(F)(F)F | -21.47
COCCN(C/C=C/c1ccccc1)Cc1ccccn1 | 61.37
c1nc(CCNc2nc(C3CC3)nc3c2CCNCC3)c[nH]1 | -37.66
Cc1cccc(CN2CCc3nnc(Cn4cccc4)n3CC2)n1.O=C(O)C(F)(F)F | -14.44
O=C(NCCCN1CCCC1=O)c1ccc(-n2ccc3ccccc32)s1 | 22.37
Cc1ccsc1C(=O)N1C[C@@H]2CN(Cc3ccoc3)CCO[C@@H]2C1.O=C(O)C(F)(F)F | -4.487
O=C(Nc1cccnc1)[C@@H]1COC[C@H]2CN(C3CCCC3)C[C@H]21.O=C(O)C(F)(F)F.O=C(O)C(F)(F)F | -37.6
Cc1cnc(NC(=O)c2csc(NC3CCCC3)n2)s1 | 106.1
Cc1cccc(CN2CC[C@@H]3[C@@H]2CCN3C(=O)c2cc(C)on2)n1.O=C(O)C(F)(F)F | -16.64
CN(C)C(=O)COC[C@]12COC[C@H]1CN(C1CCCC1)C2.O=C(O)C(F)(F)F | 33.3
COc1ccc(C)c(NC(=O)NCc2cccc(N(C)C)n2)c1 | 29.74
CCC1CN(C(=O)c2cccc(O)c2)CCC(=O)N1Cc1ccccc1 (stereo not given) | 3.275

Compound | Percent Effect [%]
COc1ccc(NC(=O)Cn2nc(C)c(C(C)=O)c2C)cc1 | 105.6
CC/N=c1\nc(NCC)nc2n1C(O)(Nc1cc(C)ccc1C)CS2 (stereo not given) | 7.529
COC(=O)N1CCC(Nc2cccc(F)c2C(C)=O)C1 (stereo not given) | 10.56
c1cnn(CC2CCCCN2c2ncnc3ccsc23)c1 (stereo not given) | -40.74
Cn1cc(-c2nc(CN3CCc4c(ncn4C4CC4)C3)cs2)cn1 | 19.08
Cc1nc2[nH]cnc(NCCN3CCCC3)c-2n1 | 57.49
Cc1cnn(CC2CN(Cc3nc4ccccc4s3)CCO2)c1 (stereo not given) | -2.009
COCCN(C/C=C/c1ccccc1)Cc1[nH]cnc1C | -1.061
CN(C)[C@@H]1CN(C(=O)Cc2ccsc2)[C@@H]2CCCO[C@H]12.O=C(O)C(F)(F)F | 1.941
O=C(O)C(F)(F)F.O=C(O)C(F)(F)F.O=C(O)C(F)(F)F.O=C1CO[C@@H]2CN(Cc3cccnc3)C[C@H]2N1Cc1ccncc1 | -18.69
COc1cccc(CN2CC(O)CN(C(=O)C(C)(C)C)CC2=O)c1OC (stereo not given) | 90.93
Cn1cc(-c2csc(N3CCCCCC3)n2)cn1 | 70.2
CNc1cncc(C2CCCN2Cc2ccnc(C)n2)n1 (stereo not given) | -20.32
O=C(O)C(F)(F)F.O=C(c1ccncc1F)N1CCc2onc(COc3cccnc3)c2C1 | 2.972
CN(C)C(=O)c1ccc2c(c1)N(C)C(CC(=O)NCc1ncc[nH]1)CO2 (stereo not given) | -1.035
CC(C)(C)c1nc(CNC2CCCN(c3cccnn3)C2)no1 (stereo not given) | 53.11
CC(O)c1cccc(Nc2nc(NCCO)c3ccccc3n2)c1 (stereo not given) | 10.04
CC(C)(C)c1coc([C@@H]2COCCN2Cc2c[nH]c3ccccc23)n1 | 25.07
Cl.NCCC(=O)Nc1ccc(-c2ccccc2)cc1 | 3.2
CC(C)COC(=O)N1CC(=O)N(CCc2ccccc2)CC(O)C1 (stereo not given) | 34.47
CC(C)c1cc(NC(=O)CN2CCCC2Cn2cncn2)on1 (stereo not given) | -8.042
Cc1cccc(CN2C[C@@H](C)[C@@]3(CCN(CC(=O)N(C)C)C3=O)C2)c1.O=C(O)C(F)(F)F | -6.766
O=C1NCCN1CCNc1cc(-c2ccncc2)nc2ccnn12 | -39.13

Compound | Percent Effect [%]
c1ccc(COc2ccccc2CNC2CCc3ncnn3C2)cc1 (stereo not given) | 4.249
Cc1noc(NC(=O)c2ccc(Br)s2)n1 | 103.3
O=C(NC1CCCCC1)N1CCc2onc(COc3cccnc3)c2C1.O=C(O)C(F)(F)F | 9.654
COc1ccc(CNC(Cc2cccs2)c2nc(C)c(C)s2)cc1OC.Cl (stereo not given) | -4.28
CNC(=O)[C@H]1C[C@@H]2CN(C(=O)Nc3ccccc3)C[C@H]1O2 | -29.03
CN(C)S(=O)(=O)NCc1nc(-c2cccc(F)c2)c(-c2ccccn2)[nH]1 | 62.81
Cc1noc([C@@H]2CC[C@@H]3[C@@H](CCN3S(=O)(=O)c3cccnc3)O2)n1.O=C(O)C(F)(F)F | 58.53
CCC(=O)N1CCC(c2cncc(Oc3cccnc3)n2)CC1 | -19.43
Fc1cnc(N2C[C@@H](OCC3CCOCC3)[C@H]3OCCC[C@H]32)nc1.O=C(O)C(F)(F)F | 41.59
COc1ccccc1Cc1cncc(N2CC(C(=O)O)C2)n1.Cl | 2.257
Cc1noc(C)c1CN1CCc2ncnc(-c3ccncc3)c2CC1.O=C(O)C(F)(F)F.O=C(O)C(F)(F)F | 7.897
Cl.Cl.Cn1cc(C(=O)NCc2cncc3c2CCNC3)cn1 | -18.1
Clc1ccccc1-c1nc(CNCCn2cccn2)cs1 | 54.38
CN(C)[C@@H]1CN(Cc2ccccc2O)C[C@H]1c1cn(C)c2ccccc12.Cl | 12.04
O=C(O)C(F)(F)F.O=C(O)C(F)(F)F.O=c1ccc2c(n1Cc1cccnc1)CCN(Cc1ccoc1)CC2 | -14.95
COCC1COCCC12CCN(Cc1nccs1)CC2.O=C(O)C(F)(F)F (stereo not given) | 8.236
Cc1cc2c(cc1CNC(Cc1cccs1)c1nccs1)OCO2.Cl (stereo not given) | 5.172
O=C(O)C(F)(F)F.O=C([C@H]1C[C@@H]2CCN(C3CCOCC3)C[C@H]2O1)N1CCCC1 | -29.11
Cc1cnn(CC(C)NCc2csc(-c3ccco3)n2)c1 (stereo not given) | 29.87
CC(C)N(C)Cc1cnc2n1CCN(S(=O)(=O)c1ccccc1)C2.O=C(O)C(F)(F)F | -26.7
COc1nn(C)c2c1CCCN(C(=O)c1cccc(C)n1)C2.O=C(O)C(F)(F)F | 26.28
